Several values for one entry are separate records, joined by “and”; a condition that tells them apart may be missing. Equal entries are not always repeated. Activity calls are given as the source filed them. Unless noted, the call rests on the fitted dose curve; in most records, active means well fitted curve in the direction sought with a large enough effect in the repeat runs; inconclusive means weak or mixed curves; inactive means no such curve, though single readings can be large; an effect the other way counts as inactive or inconclusive.
Key:
[1] = test system: thyroid hormone receptor (rat, GH3 cells); test: qHTS assay to identify small molecule agonists of the thyroid receptor (TR) signaling pathway (AID 743066; calls by dose curve)
[2] = target: Estrogen receptor (Homo sapiens) (UniProt P03372); test: qHTS assay to identify small molecule antagonists of the estrogen receptor alpha (ER-alpha) signaling pathway (AID 743069; active means well fitted curve in the direction sought with a large enough effect in the signal ratio in the repeat runs, not every such curve was filed as active; inconclusive means weak or mixed curves, or effect the other way; inactive means no such curve, though single readings can be large or run the other way; the % refers to the signal ratio; further: potency means the concentration at half of the fitted maximal effect)
Sequence of Estrogen receptor (Homo sapiens) (P03372 whole entry, looked up): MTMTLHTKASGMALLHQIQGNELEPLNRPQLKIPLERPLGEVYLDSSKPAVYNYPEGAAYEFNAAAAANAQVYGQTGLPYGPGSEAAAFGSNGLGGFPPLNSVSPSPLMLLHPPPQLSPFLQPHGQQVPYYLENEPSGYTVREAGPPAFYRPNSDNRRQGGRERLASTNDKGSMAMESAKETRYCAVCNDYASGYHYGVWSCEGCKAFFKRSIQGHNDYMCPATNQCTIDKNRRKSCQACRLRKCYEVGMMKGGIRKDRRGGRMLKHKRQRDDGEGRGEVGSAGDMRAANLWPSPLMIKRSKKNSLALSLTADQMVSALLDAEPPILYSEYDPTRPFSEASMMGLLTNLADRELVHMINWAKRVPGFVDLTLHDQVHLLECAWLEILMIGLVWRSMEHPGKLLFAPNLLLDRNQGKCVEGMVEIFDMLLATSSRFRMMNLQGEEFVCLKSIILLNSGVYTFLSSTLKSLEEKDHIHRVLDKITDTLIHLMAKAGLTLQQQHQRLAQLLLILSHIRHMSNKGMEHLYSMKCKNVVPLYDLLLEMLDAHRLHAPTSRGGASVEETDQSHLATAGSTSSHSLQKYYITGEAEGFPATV
How it was run: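 HEK293 cells stably carrying an ER-alpha-UAS-bla beta-lactamase reporter were pre-cultured overnight in 2% charcoal-stripped FBS medium. Test compounds in DMSO were added together with 17beta-estradiol for 18 hr at 37C. Read-out was fluorescence after 2 hr with LiveBLAzer B/G FRET substrate at room temperature.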

[3] = qHTS assay to identify small molecule antagonists of the estrogen receptor alpha (ER-alpha) signaling pathway - cell viability counter screen (AID 743074; calls by dose curve; further: nearly all actives have a fitted effect of over 45% in size)
[4] = target: Estrogen receptor (Homo sapiens) (UniProt P03372); test: qHTS assay to identify small molecule agonists of the estrogen receptor alpha (ER-alpha) signaling pathway (AID 743075; calls by dose curve; further: potency means the concentration at half of the fitted maximal effect)
[5] = target: Estrogen receptor (Homo sapiens) (UniProt P03372); test: qHTS assay to identify small molecule agonists of the estrogen receptor alpha (ER-alpha) signaling pathway using the BG1 cell line (AID 743079); conditions: BG1Luc4E2 cells, ERE-luciferase agonist, 22 h; activation: at 70.3 µM (top of the series); further: nearly all actives have a fitted effect of over 20% in size; further: potency means the concentration at half of the fitted maximal effect
[6] = qHTS assay to identify small molecule antagonists of the estrogen receptor alpha (ER-alpha) signaling pathway using the BG1 cell line (AID 743080; calls by dose curve; further: nearly all actives have a fitted effect of over 25% in size); conditions: BG1Luc4E2 ERE-luciferase antagonist mode, luminescence; activity change, negative = inhibition: at 70.3 µM (top of the series)
How it was run: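 Antagonist mode: compounds in DMSO were pinned onto BG1-Luc-4E2 cells alongside 17beta-estradiol agonist, incubated 21.5 h, and ERE-driven luciferase measured with ONE-Glo. Cytotoxicity was multiplexed using CellTiter-Fluor fluorescence.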

[7] = qHTS assay to identify small molecule antagonists of the estrogen receptor alpha (ER-alpha) signaling pathway using the BG1 cell line - cell viability counter screen (AID 743081);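 further: compound given together with 17beta-estradiol as the ER stimulus; nearly all actives have a fitted effect of over 45% in size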
Aromatase (Homo sapiens) = Aromatase (Homo sapiens) (UniProt P11511); test: qHTS assay to identify aromatase inhibitors (AID 743083); further: nearly all actives have a fitted effect of over 55% in size; further: potency means the concentration at half of the fitted maximal effect
Sequence of Aromatase (Homo sapiens) (P11511 whole entry, looked up): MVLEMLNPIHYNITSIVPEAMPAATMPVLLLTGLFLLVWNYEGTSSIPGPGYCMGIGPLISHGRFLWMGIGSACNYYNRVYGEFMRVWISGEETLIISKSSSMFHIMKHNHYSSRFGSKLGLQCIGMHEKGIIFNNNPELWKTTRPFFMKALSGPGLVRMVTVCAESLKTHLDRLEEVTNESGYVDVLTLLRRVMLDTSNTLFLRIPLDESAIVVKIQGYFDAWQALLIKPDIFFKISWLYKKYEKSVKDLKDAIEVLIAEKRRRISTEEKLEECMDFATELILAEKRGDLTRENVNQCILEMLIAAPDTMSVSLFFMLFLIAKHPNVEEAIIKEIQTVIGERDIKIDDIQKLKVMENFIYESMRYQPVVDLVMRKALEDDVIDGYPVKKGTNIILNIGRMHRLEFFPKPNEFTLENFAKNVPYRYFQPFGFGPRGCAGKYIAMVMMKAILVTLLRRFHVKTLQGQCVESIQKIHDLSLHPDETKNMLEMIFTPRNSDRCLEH

[8] = qHTS assay to identify aromatase inhibitors - cell viability counter screen (AID 743084);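 further: cells stimulated with testosterone during compound exposure; nearly all actives have a fitted effect of over 55% in size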; further: potency means the concentration at half of the fitted maximal effect
[9] = target: Aryl hydrocarbon receptor (Homo sapiens) (UniProt P35869); test: qHTS assay to identify small molecule that activate the aryl hydrocarbon receptor (AhR) signaling pathway (AID 743085);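 further: HG2L7.5c1 human HepG2 liver cells with stably integrated DRE-driven firefly reporter; nearly all actives have a fitted effect of over 15% in size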
Sequence of Aryl hydrocarbon receptor (Homo sapiens) (P35869 whole entry, looked up): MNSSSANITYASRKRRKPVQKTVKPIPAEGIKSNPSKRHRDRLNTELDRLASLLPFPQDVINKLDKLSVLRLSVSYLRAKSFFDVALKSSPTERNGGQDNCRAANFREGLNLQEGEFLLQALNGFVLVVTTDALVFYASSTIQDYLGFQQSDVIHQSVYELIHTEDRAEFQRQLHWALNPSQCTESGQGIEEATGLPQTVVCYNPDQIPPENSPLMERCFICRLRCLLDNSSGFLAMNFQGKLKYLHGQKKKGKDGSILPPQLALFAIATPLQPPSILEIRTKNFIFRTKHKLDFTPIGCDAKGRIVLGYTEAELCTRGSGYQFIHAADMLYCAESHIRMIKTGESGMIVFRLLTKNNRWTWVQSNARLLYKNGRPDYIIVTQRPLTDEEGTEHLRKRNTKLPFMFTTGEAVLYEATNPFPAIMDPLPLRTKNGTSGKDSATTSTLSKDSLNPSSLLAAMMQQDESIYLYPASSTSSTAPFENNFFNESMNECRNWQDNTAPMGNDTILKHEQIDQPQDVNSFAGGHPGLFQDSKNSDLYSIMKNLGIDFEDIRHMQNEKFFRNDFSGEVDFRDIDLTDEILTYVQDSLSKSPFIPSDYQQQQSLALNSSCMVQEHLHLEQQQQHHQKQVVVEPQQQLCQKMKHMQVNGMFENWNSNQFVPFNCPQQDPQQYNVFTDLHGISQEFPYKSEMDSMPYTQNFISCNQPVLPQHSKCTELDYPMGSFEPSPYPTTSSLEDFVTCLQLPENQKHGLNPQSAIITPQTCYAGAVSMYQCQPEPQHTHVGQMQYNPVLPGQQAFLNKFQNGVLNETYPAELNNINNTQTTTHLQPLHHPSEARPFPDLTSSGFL
How it was run: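 A multiplexed format paired cell viability (CellTiter-Fluor fluorescence) with AhR-dependent luciferase output (ONE-Glo luminescence) in the same wells of HepG2 DRE-luc cells after 24 h compound exposure at 37C.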

[10] = qHTS assay to identify small molecule that activate the aryl hydrocarbon receptor (AhR) signaling pathway - cell viability counter screen (AID 743086);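 further: HepG2 liver cells carrying the AhR DRE luciferase reporter; nearly all actives have a fitted effect of over 45% in size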
How it was run: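 HepG2-AhR-luc (HG2L7.5c1) cells, 4000/well, were preincubated 5 h at 37C, exposed to compound in qHTS format for 24 hr at 37C, then given CellTiter-Fluor for 30 min; viability was read as fluorescence in the reporter wells.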

[11] = target: Peroxisome proliferator-activated receptor gamma (Homo sapiens) (UniProt P37231); test: qHTS assay to identify small molecule agonists of the peroxisome proliferator-activated receptor gamma (PPARg) signaling pathway (AID 743094; active means well fitted activation curve with a large enough effect in the signal ratio in the repeat runs, not every such curve was filed as active; inconclusive means weak or mixed curves, or effect the other way; inactive means no such curve, though single readings can be large or run the other way; the % refers to the signal ratio)
Sequence of Peroxisome proliferator-activated receptor gamma (Homo sapiens) (P37231 whole entry, looked up): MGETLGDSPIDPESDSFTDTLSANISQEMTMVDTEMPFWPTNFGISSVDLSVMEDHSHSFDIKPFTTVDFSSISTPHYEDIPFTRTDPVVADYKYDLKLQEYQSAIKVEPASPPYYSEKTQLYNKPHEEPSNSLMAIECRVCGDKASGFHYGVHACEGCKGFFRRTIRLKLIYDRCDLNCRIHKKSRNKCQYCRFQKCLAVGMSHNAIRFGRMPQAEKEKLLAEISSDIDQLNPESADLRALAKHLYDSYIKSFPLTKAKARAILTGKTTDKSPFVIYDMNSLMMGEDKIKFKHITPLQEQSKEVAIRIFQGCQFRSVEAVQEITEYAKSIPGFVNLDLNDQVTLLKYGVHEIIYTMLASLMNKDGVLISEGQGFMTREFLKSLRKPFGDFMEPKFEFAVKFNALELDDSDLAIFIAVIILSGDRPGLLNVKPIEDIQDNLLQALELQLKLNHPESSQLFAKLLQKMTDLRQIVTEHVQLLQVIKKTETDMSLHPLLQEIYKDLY
How it was run: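 Following 5 h plating at 37C, PPARg-bla HEK293H cells receive compound or DMSO for 17 h; fluorescence intensity is recorded after LiveBLAzer B/G loading for 1 h at room temperature.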

[12] = target: Peroxisome proliferator-activated receptor gamma (Homo sapiens) (UniProt P37231); test: qHTS assay to identify small molecule antagonists of the peroxisome proliferator-activated receptor gamma (PPARg) signaling pathway (AID 743191; calls by dose curve; further: nearly all actives have a fitted effect of over 30% in size; further: potency means the concentration at half of the fitted maximal effect)
How it was run: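 GeneBLAzer PPARg UAS-bla HEK293H cells carrying a UAS-driven beta-lactamase reporter were plated at 3000 cells/well, preincubated 5 h at 37C, then given compound for 17 h at 37C; LiveBLAzer B/G FRET substrate was read after 1 h at room temperature.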

[13] = qHTS assay to identify small molecule antagonists of the peroxisome proliferator-activated receptor gamma (PPARg) signaling pathway - cell viability counter screen (AID 743194); further: nearly all actives have a fitted effect of over 55% in size
How it was run: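 PPARg-UAS-bla HEK293H cells were plated, rested 5 h at 37 C, then treated with compounds plus rosiglitazone (50 nM final) for 17 h at 37 C; viability was then read by CellTiter-Glo luminescence after 30 min at room temperature.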

[14] = qHTS assay for small molecule agonists of the antioxidant response element (ARE) signaling pathway (AID 743202; active means well fitted activation curve with a large enough effect in the signal ratio in the repeat runs, not every such curve was filed as active; inconclusive means weak or mixed curves, or effect the other way; inactive means no such curve, though single readings can be large or run the other way; the % refers to the signal ratio)
How it was run: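 Read-out: LiveBLAzer B/G FRET substrate fluorescence after 2 h at room temperature, following 16 h compound treatment at 37 C of HepG2 cells carrying an ARE-driven beta-lactamase reporter.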

[15] = qHTS assay for small molecule agonists of the antioxidant response element (ARE) signaling pathway - cell viability counter screen (AID 743203; calls by dose curve; further: nearly all actives have a fitted effect of over 55% in size)
How it was run: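 Compounds in DMSO were pinned onto ARE-bla HepG2 cells plated 5 hrs earlier at 2,000 cells/well. Sixteen hours later at 37C/5% CO2, CellTiter-Glo was added and luminescence measured after 30 min at room temperature.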

[16] = qHTS assay for small molecule activators of the heat shock response signaling pathway (AID 743210; active means well fitted activation curve with a large enough effect in the signal ratio in the repeat runs, with a control signal flat, not every such curve was filed as active; inconclusive means weak or mixed curves; the % refers to the signal ratio)
How it was run: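 HSE-bla HeLa cells (beta-lactamase reporter under heat shock response elements) were exposed to compounds for 5 h at 37 C, then loaded with LiveBLAzer B/G FRET substrate for 2.5 h at room temperature before fluorescence reading.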

[17] = qHTS assay to identify small molecule agonists of the peroxisome proliferator-activated receptor delta (PPARd) signaling pathway - cell viability counter screen (AID 743211); further: nearly all actives have a fitted effect of over 55% in size; further: potency means the concentration at half of the fitted maximal effect
How it was run: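 Tox21 library compounds, delivered in DMSO, were incubated 17 h with PPARd-bla HEK293H cells; cytotoxicity was taken from CellTiter-Glo luminescence read 30 min after reagent addition.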

[18] = target: Peroxisome proliferator-activated receptor delta (Homo sapiens) (UniProt Q03181); test: qHTS assay to identify small molecule agonists of the peroxisome proliferator-activated receptor delta (PPARd) signaling pathway (AID 743212; calls by dose curve)
Sequence of Peroxisome proliferator-activated receptor delta (Homo sapiens) (Q03181 whole entry, looked up): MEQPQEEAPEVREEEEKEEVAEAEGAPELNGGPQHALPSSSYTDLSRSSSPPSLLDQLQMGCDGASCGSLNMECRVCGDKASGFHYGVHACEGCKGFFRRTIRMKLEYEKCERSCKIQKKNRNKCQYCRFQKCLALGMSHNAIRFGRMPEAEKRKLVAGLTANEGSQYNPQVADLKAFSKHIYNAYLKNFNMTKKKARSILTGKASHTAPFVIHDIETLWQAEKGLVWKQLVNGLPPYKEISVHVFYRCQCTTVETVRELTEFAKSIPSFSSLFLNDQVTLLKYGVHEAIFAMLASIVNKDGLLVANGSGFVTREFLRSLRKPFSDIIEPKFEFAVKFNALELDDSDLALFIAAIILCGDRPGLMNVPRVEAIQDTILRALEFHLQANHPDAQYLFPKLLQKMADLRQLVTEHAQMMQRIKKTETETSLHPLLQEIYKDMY
How it was run: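 GeneBLAzer PPARd UAS-bla HEK293H cells (beta-lactamase reporter under UAS control), plated and rested 5 h at 37 C, then exposed to compounds in DMSO at 37 C; LiveBLAzer B/G FRET substrate added, 2 h room temperature, fluorescence read.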

[19] = qHTS assay for small molecule activators of the heat shock response signaling pathway - cell viability counter screen (AID 743209); further: nearly all actives have a fitted effect of over 50% in size
How it was run: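 Counter screen for cytotoxicity in HeLa HSE-bla reporter cells. Treatment was 5 h at 37 C; viability was detected by luminescent ATP assay (CellTiter-Glo) in the same wells as the beta-lactamase read.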

Measured: Potency

Cc1cn[nH]c1
inactive: [1] | [2] | [3] | [4] | [5] | [6] | [7] | Aromatase (Homo sapiens) | [8] | [9] | [10] | [11] | [12] | [13] | [14] | [15] | [16] | [17] | [18]

CCOC(=O)[C@@](C)(N)Cc1ccc(O)c(O)c1
inactive: [1] | [2] | [3] | [4] | [5] | [6] | [7] | Aromatase (Homo sapiens) | [8] | [9] | [10] | [11] | [12] | [13] | [15] | [19] | [16] | [17] | [18]

CC(CN(C)C)CN1c2ccccc2CCc2ccccc21 (configuration not stated)
active: [17] 26.6 µM
inactive: [1] | [2] | [3] | [4] | [5] | [6] | [9] | [10] | [14] | [15] | [16]

NC(=O)c1ccccc1N
inactive: [1] | [2] | [3] | [4] | [5] | [6] | [7] | Aromatase (Homo sapiens) | [8] | [9] | [10] | [11] | [12] | [13] | [14] | [15] | [16] | [17] | [18]

c1ccc(Sc2ccccc2)cc1
inactive: [1] | [2] | [3] | [4] | [5] | [6] | [7] | Aromatase (Homo sapiens) | [8] | [9] | [10] | [11] | [12] | [13] | [14] | [15]

CCCCCCCOC(=O)c1ccc(O)cc1
active: [2] 54.9 µM [inhibitor] | [4] 55 µM [inconclusive] and 54.9 µM [inconclusive] | [5] 15.4 µM and 19.3 µM | Aromatase (Homo sapiens) 43.3 µM | [12] 43.6 µM
inactive: [1] | [3] | [7] | [8] | [9] | [10] | [11] | [13] | [14] | [15]

Cn1cnc2ncnc(N)c21
inactive: [1] | [2] | [3] | [4] | [5] | [6] | [7] | Aromatase (Homo sapiens) | [8] | [9] | [10] | [11] | [13] | [14] | [15] | [16] | [17] | [18]

CCCCCCCCCCCCCCCC
inactive: [1] | [2] | [3] | [4] | [6] | [7] | Aromatase (Homo sapiens) | [8] | [9] | [10] | [11] | [12] | [13] | [15] | [16] | [17] | [18]

CCCCOC(=O)C(C)CC (configuration not stated)
inactive: [1] | [2] | [3] | [4] | [5] | [6] | [7] | Aromatase (Homo sapiens) | [8] | [9] | [13] | [14] | [15]

O=C(O)c1cccc(Cl)n1
inactive: [1] | [2] | [3] | [4] | [5] | [6] | [7] | Aromatase (Homo sapiens) | [8] | [9] | [10] | [11] | [13] | [15] | [18]

O=C(O)Cc1ccc(OCCNC[C@H](O)c2ccccc2)cc1
inactive: [1] | [2] | [3] | [4] | [5] | [6] | [7] | Aromatase (Homo sapiens) | [8] | [9] | [11] | [12] | [13] | [14] | [15] | [19] | [17]

CCCC(CC)CCCCCCCN (configuration not stated)
inactive: [1] | [2] | [3] | [4] | [5] | [6] | [7] | Aromatase (Homo sapiens) | [8] | [9] | [10] | [11] | [14] | [19] | [17] | [18]

C[C@@H]1CC[C@H]2C(C)(C)[C@H]3C[C@@]12CC[C@@]3(C)O
inactive: [1] | [2] | [3] | [4] | [5] | [7] | Aromatase (Homo sapiens) | [8] | [9] | [10] | [11] | [13] | [14] | [15] | [18]

Nc1cc(Cl)c([N+](=O)[O-])cc1O
active: [8] 30.4 µM
inactive: [1] | [2] | [3] | [4] | [5] | [6] | Aromatase (Homo sapiens) | [13] | [15] | [19] | [16] | [17] | [18]

ClC/C=C\CCl
inactive: [1] | [2] | [3] | [4] | [5] | [6] | [7] | Aromatase (Homo sapiens) | [8] | [10] | [11] | [12] | [13] | [15] | [16] | [17] | [18]
